RGS7-Gao reg: modulates binding of RGS7 to human Galphao | P09471 | Multiplexed bead flow cytometry; actives lie on both sides | binding response (% of control), % at 10 µM | hit rate 0.35% among 220,000 | AID 1439; in the data active means binding response below about 49% or above about 150%; inconclusive means no clear call, values can overlap the other calls; inactive means in between;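 further: fluorescent Galphao held in activated GDP-AlF4 state binding bead-coupled RGS7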
Target sequence (P09471 whole entry, looked up): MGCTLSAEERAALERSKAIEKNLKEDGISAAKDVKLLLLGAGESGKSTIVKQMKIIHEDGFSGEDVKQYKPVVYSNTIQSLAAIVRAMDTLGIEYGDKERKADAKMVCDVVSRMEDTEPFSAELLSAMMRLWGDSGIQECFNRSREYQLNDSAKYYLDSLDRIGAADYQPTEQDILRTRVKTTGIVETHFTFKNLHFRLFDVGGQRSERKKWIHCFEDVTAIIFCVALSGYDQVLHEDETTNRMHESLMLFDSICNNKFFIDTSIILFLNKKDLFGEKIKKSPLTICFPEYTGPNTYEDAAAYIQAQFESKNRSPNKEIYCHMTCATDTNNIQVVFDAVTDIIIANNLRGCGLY
GSH fluor: compound fluoresces at 488/530 nm on GSH beads | GSH beads flow cytometry, compound fluorescence 488/530 nm; stronger effect = higher value | fluorescence (KMESF) at 10 µM | hit rate 0.25% among 190,000 | AID 1776; in the data active means fluorescence above about 89;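 further: glutathione beads carrying GST-tagged Bcl family fusion proteins plus one bare bead set; values are compound well signal with DMSO vehicle wells as background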
Avidin fluor: avidin bead compound fluorescence profile | Avidin beads, compound fluorescence 488/530 nm, flow cytometry; stronger effect = higher value | fluorescence (KMESF) at 10 µM | AID 1775 | hit rate 0.38% among 220,000; in the data active means fluorescence above about 47
RGS8-Gao reg: human RGS8-Galphao interaction regulation | AID 1423 | response (percent of control binding), % at 10 µM | hit rate 0.34% among 220,000 | multiplexed bead flow cytometry, RGS8-Galphao binding; actives lie on both sides | P09471; in the data active means response below about 60% or above about 140%; inactive means in between;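 further: Galphao activated as the GDP aluminium fluoride complex binding bead-coupled RGS8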
RGS4-Gao reg: human RGS4-Galphao interaction regulation | hit rate 0.33% among 220,000 | P09471 | binding response (% of control), % at 10 µM | Multiplexed bead flow cytometry, RGS4-Galphao binding; actives lie on both sides; in the data active means binding response below about 49% or above about 150%; inactive means in between;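 further: fluorescent Galphao activated with aluminum fluoride binding bead-coupled RGS4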
RGS16-Gao HTS: RGS16-Galphao interaction regulator (human) | O15492+P09471 | bead-based flow cytometry RGS16-Galphao binding, fluorescence; actives lie on both sides | binding response (% of control), % at 10 µM | hit rate 0.38% among 220,000 | AID 1441;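 further: Galphao activated by GDP with aluminum fluoride before binding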
Target sequence (O15492 whole entry, looked up): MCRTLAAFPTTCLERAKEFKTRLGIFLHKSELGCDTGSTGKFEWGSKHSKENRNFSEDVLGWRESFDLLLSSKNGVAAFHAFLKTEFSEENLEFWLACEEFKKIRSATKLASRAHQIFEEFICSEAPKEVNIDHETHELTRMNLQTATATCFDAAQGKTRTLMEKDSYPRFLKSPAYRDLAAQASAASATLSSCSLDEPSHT
Target sequence (P09471 whole entry, looked up): as the sequence (P09471 whole entry, looked up) above
RGS-Gao: modulates binding between human RGS4 and Galphao; hit rate 99% among 1,600; AID 1504; multiplexed bead flow cytometry, RGS–Galpha-o binding; shares compounds with RGS16-Gao HTS; RGS4–Galpha-o binding response, % at 10 µM;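 further: fluorescently labeled Galpha-o bound to GDP with aluminium fluoride binding biotinylated RGS beads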
Biotin-avidin: interferes with biotinylated probe binding to avidin beads | shares compounds with RGS16-Gao HTS | AID 1783 | streptavidin beads, fluorescein-biotin binding, flow cytometry | inhibition, % at 10 µM | 1,700 tested, under 10 active;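 active means inhibition above 50%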;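 further: median green fluorescence of gated singlet beads compared with DMSO control wells; 0% = DMSO wells and 100% = complete loss of bead fluorescence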
RGS8-Gao single: RGS8-Galphao interaction regulation, single point confirmation; shares compounds with RGS16-Gao HTS; bead-based flow cytometry RGS8-Galphao binding, fluorescence; actives lie on both sides; binding response (% of control), % at 10 µM; hit rate 3% among 1,700; AID 1836; in the data active means binding response below about 72% or above about 130%; inactive means in between;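 further: Galphao activated as GDP AlF4 complex before binding bead RGS8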
RGS7-Gao single: confirmation of regulators of human RGS7-Galphao interaction. AID 1837. bead-based flow cytometry RGS7-Galphao binding; actives lie on both sides. shares compounds with RGS16-Gao HTS. hit rate 7.8% among 1,700. response (percent of control binding), % at 10 µM; in the data active means response below about 75% or above about 130%; inactive means in between;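 further: fluorescent Galphao activated with GDP and aluminum fluoride binding bead-coupled RGS7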
RGS16-Gao conf: RGS16-Galphao interaction regulation, single point confirmation; bead-based flow cytometry, RGS16-Galphao binding; actives lie on both sides; hit rate 4% among 1,700; AID 1838; shares compounds with RGS16-Gao HTS; response (% of control binding), % at 10 µM; in the data active means response below about 74% or above about 130%; inactive means in between;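 further: Galphao activated as the GDP aluminium fluoride complex binding bead-coupled RGS16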
RGS4-Gao confirm: RGS4-Galphao interaction regulation, single point confirmation; binding response (% of control), % at 10 µM; AID 1840; hit rate 4% among 1,700; shares compounds with RGS16-Gao HTS; RGS4-Galphao binding, multiplexed bead flow cytometry; actives lie on both sides; in the data active means binding response below about 74% or above about 130%; inactive means in between
RGS19-Gao single: RGS19-Galphao interaction regulation, single point confirmation | hit rate 5% among 1,700 | bead-based flow cytometry RGS19-Galphao binding; actives lie on both sides | response (percent of control binding), % at 10 µM | shares compounds with RGS16-Gao HTS; in the data active means response below about 50% or above about 160%; inactive means in between;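 further: 100% = no compound control and 0% = blank background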
An asterisk follows results filed as active; [ ] = remark or other dose. An excerpt weighted towards active compounds, which were near 1.2% of everything screened. Unless noted, how the calls were made is not given here.

CNC(=O)c1cccc2cccc(Sc3ccccc3C(=O)O)c12 was read as RGS7-Gao reg inconclusive, Avidin fluor 3, RGS8-Gao reg 100.0, RGS4-Gao reg 102.9 and RGS16-Gao HTS 99.2.
O=C(NCc1csc(-c2cccs2)n1)c1cccc(Cl)c1 was read as RGS7-Gao reg inconclusive, Avidin fluor 3, RGS8-Gao reg 102.9, RGS4-Gao reg 105.2 and RGS16-Gao HTS 104.7.
CN1C(=O)N(CN2CCCCC2)C2C1N(C)C(=O)N2CN1CCCCC1 (stereo unspecified) was read as RGS7-Gao reg 122.8, GSH fluor 22, Avidin fluor 4, RGS8-Gao reg 153.9*[activator], RGS4-Gao reg 127.1, RGS16-Gao HTS 549.4 and RGS-Gao 127.1*.
Screening O=S(=O)(O)c1nc2ccccc2n1Cc1ccccc1 returned RGS7-Gao reg 99.5, GSH fluor 13, Avidin fluor 30, RGS8-Gao reg 98.6, RGS4-Gao reg 97.0 and RGS16-Gao HTS 98.0.
Cc1nnc(SCCN2CCOCC2)c2nn(-c3ccccc3F)c(C)c12 was read as RGS7-Gao reg 108.6, GSH fluor 3, Avidin fluor 13, RGS8-Gao reg 120.7, RGS4-Gao reg 110.5, RGS16-Gao HTS 180.4*[activator], RGS-Gao 110.5*, Biotin-avidin 0.0, RGS8-Gao single 110.3, RGS7-Gao single 110.7, RGS16-Gao conf 113.1, RGS4-Gao confirm 109.1 and RGS19-Gao single 112.1.
For CCOc1ccccc1-c1c2cc(O)c(=O)cc-2oc2cc(O)c(O)cc12 the results were RGS7-Gao reg 42.3*, GSH fluor 10, Avidin fluor 4, RGS8-Gao reg 69.1, RGS4-Gao reg 84.7, RGS16-Gao HTS 46.9, RGS-Gao 84.7*, Biotin-avidin -2.3, RGS8-Gao single 63.8*, RGS7-Gao single 49.6*, RGS16-Gao conf 63.4*, RGS4-Gao confirm 82.0 and RGS19-Gao single 39.8*.
CCn1c(SCC(=O)Nc2cc(C(C)(C)C)nn2-c2ccccc2)nnc1-c1cccs1 was read as RGS7-Gao reg 185.4*[activator], GSH fluor 18, Avidin fluor 86*, RGS8-Gao reg 95.8, RGS4-Gao reg 110.1, RGS16-Gao HTS 91.3, RGS-Gao 110.1*, Biotin-avidin -0.5, RGS8-Gao single 93.6, RGS7-Gao single 88.8, RGS16-Gao conf 95.2, RGS4-Gao confirm 92.5 and RGS19-Gao single 86.1.
Screening O=C(COc1ccc(Cl)cc1)NCc1nnc(SCC(=O)N2CCCCCC2)o1 returned RGS7-Gao reg 96.6, GSH fluor 20, Avidin fluor 7, RGS8-Gao reg 99.7, RGS4-Gao reg 96.0 and RGS16-Gao HTS 97.2.
`CCC(C)(C)NC(=O)c1cc(C(=O)OC)cc([N+](=O)[O-])c1` gave RGS7-Gao reg 99.6, GSH fluor 30, Avidin fluor 8, RGS8-Gao reg 98.5, RGS4-Gao reg 97.4 and RGS16-Gao HTS 108.0.
O=C(Nc1nnc(-c2ccccc2Cl)o1)c1cc2cc([N+](=O)[O-])ccc2s1 was read as RGS7-Gao reg 92.1, GSH fluor 5, Avidin fluor 8, RGS8-Gao reg 83.3, RGS4-Gao reg 94.4, RGS16-Gao HTS 17.5* and RGS-Gao 94.4*.
O=C(NC(=S)Nc1ccccc1O)c1ccccc1Cl was read as RGS7-Gao reg inconclusive, GSH fluor 17, Avidin fluor 9, RGS8-Gao reg 97.6, RGS4-Gao reg 97.0 and RGS16-Gao HTS 96.1.
`O=C(COC(=O)c1ccc(Cl)cc1O)NCCN1C(=O)CSC1=O` gave RGS7-Gao reg inconclusive, RGS8-Gao reg 101.2, RGS4-Gao reg 106.6 and RGS16-Gao HTS 102.4.
`CCOC(=O)/C(=N\Nc1ccccc1)S(=O)(=O)c1ccccc1` gave GSH fluor 40, Biotin-avidin 1.1, RGS8-Gao single 102.1, RGS7-Gao single 98.7, RGS16-Gao conf 100.1, RGS4-Gao confirm 97.8 and RGS19-Gao single 101.4.
Screening COCCCNC(=O)CSC1=Nc2ccccc2C2=NC(Cc3c[nH]c4ccccc34)C(=O)N12 (stereo unspecified) returned RGS7-Gao reg 104.0, GSH fluor 24, Avidin fluor 7, RGS8-Gao reg 102.4, RGS4-Gao reg 101.8 and RGS16-Gao HTS 108.2.
O=C(COC(=O)c1ccccc1Oc1ccccc1)NC1CC1 was read as RGS7-Gao reg 102.6, GSH fluor 16, Avidin fluor 9, RGS8-Gao reg 99.8, RGS4-Gao reg 103.4 and RGS16-Gao HTS 101.9.
S=C(NCc1ccccc1)N1CCCCC1 was read as RGS7-Gao reg 89.4, GSH fluor 19, Avidin fluor 10, RGS8-Gao reg 92.7, RGS4-Gao reg 89.6 and RGS16-Gao HTS 89.4.
For COc1ccc(N(CC(=O)NCc2cccs2)S(=O)(=O)c2c(C)n[nH]c2C)cc1 the results were RGS7-Gao reg 73.9, GSH fluor 16, Avidin fluor 6, RGS8-Gao reg 58.2*, RGS4-Gao reg 75.3, RGS16-Gao HTS 14.5* and RGS-Gao 75.3*.
For Cc1ccc2cc3cc(C(=O)N4CCN(Cc5ccccc5)CC4)sc3nc2c1 the results were RGS7-Gao reg 162.0*[activator], GSH fluor 231*, Avidin fluor 69*, RGS8-Gao reg 124.0, RGS4-Gao reg 171.7*[activator], RGS16-Gao HTS 193.2*[activator], Biotin-avidin -0.5, RGS8-Gao single 99.4, RGS7-Gao single 94.5, RGS16-Gao conf 97.0, RGS4-Gao confirm 95.1 and RGS19-Gao single 90.0.

Screening results deposited in PubChem BioAssay by NMMLSC.
